Among the data in PubChem BioAssay (Tox21) are Potency and activity change, negative = cytotoxicity values, retold here.

Inconclusive results are not listed. A call without a number means that no potency is given here. Unmarked numbers belong to inactive results. The source made the active and inactive calls. Calls come from the whole dose curve.

This test is described as follows: qHTS assay to identify small molecule agonists of H2AX - cell viability counter screen (AID 1224847). Note: top concentration of the series differs between compounds; nearly all actives have a fitted effect of over 30% in size. Conditions: CHO-K1 viability, CellTiter-Glo luminescence, 3 h; series mostly up to 154 µM. An excerpt: National Center for Advancing Translational Sciences [NCATS]
NIH Chemical Genomics Center [NCGC]
U.S. Environmental Protection Agency [EPA]
National Institutes of Environmental Health Sciences [NIEHS]
National Toxicology Program [NTP]
U.S. Food and Drug Administration [FDA]
HTRF phospho-H2AX (Ser139) assay (Cisbio Bioassays, US) enables the quantitative detection of the histone variant H2AX when phosphorylated on serine 139. When double-stranded DNA breaks, either by ionizing radiation or endogenous physiological processes, H2AX becomes phosphorylated at Ser139. This phospho-Ser139 serves as a sensitive biomarker for the detection of such breaks, localizing the site of DNA repair. So, HTRF phospho-H2AX Ser139 is a pertinent assay to study genome stability, the cell cycle, DNA repair, and it serves as a biomarker for cancer, and to understand aging. Wild type CHO-K1 cells were used to identify the inducers of Phospho-H2AX Ser 139 from the Tox21 compound collections. Also cytotoxicity of the Tox21 10K compound library against the CHO-K1 cell line was tested by measuring the cell viability using CellTiter-Glo assay (Promega, Madison, WI).
Tox21 Assay Protocol Summary:
The CHO-K1 cells suspended in culture medium containing 10% FBS were dispensed at 1000 cells/ 3 ul/well in 1536-well white wall/solid bottom plates (Greiner Bio-One North America, NC) using a Multidrop Combi (Thermo Fisher Scientific Inc., Waltham, MA). After the assay plates were incubated at 37C overnight, 23 nl of compounds at 15 concentrations (from 5-48 columns) or positive control (from 1 to 4 columns) were transferred to the assay plates using a Pintool station (Wako, San Diego, CA) into each well resulting in a final DMSO concentration of 0.76%. After 3hr incubation at 37C, 3 uL/well CellTiter-Glo luminescent cell viability reagent (Promega Corporation, Madison, WI) was added using a Flying Reagent Dispenser (FRD) (Aurora Discovery, CA). After incubation at room temperature for 30 min, the luminescence intensity was read using a ViewLux plate reader (PerkinElmer, Waltham, MA).
(In general: In qHTS, concentration-response curves come from the screen itself.)
As for `C=CCOc1c(Br)cc(Br)cc1Br`, the Potency result was “inactive”.

For the compound `CCCCCCCCCCCCC`, the Potency entry is “inactive”.

On to `BrC/C=C/CBr`, for which the activity change, negative = cytotoxicity was 1.6% [at 31.6 µM].

Turning to `O=C1CC[C@H](C(=O)N2CCCCC2)N1`, the Potency result was “inactive”.

Take `CC(=O)OCCCc1ccccc1`: the Potency entry is “inactive”.

With `CCCOCCOCCOCCO`, the Potency result is “inactive”.

In the case of `O=C(O)CCNC(=O)c1ccccc1`, the Potency result was “inactive”.

Take `CCC(C)(CCC(C)C)C(=O)[O-].CCC(C)(CCC(C)C)C(=O)[O-].[Zn+2]` (stereo not given): the Potency entry is “inactive”.

As to `O=S1(=O)CCCC1`, the Potency entry is “inactive”.

Turning to `C=CCOC(=O)c1ccc(C(=O)OCC=C)c(C(=O)OCC=C)c1`, the Potency entry was “inactive”.

As for `CCOc1ccc(NC(=O)OC(C)C)cc1OCC`, the Potency entry is “inactive”.

Turning to `C=CCOc1cc(Cl)ccc1C(=O)NCCN(CC)CC`, the Potency result was “inactive”.

As for `C[CH2][Ge]([Cl])([CH2]C)[CH2]C`, the Potency entry is “inactive”.

Take `CCCCC[Si](OCC)(OCC)OCC`: the Potency entry is “inactive”.

On to `c1ccccc1`, for which the Potency result is “inactive”.

Consider `Cc1nc([N+](=O)[O-])cn1-c1ccc([N+](=O)[O-])cc1`, for which the Potency entry is “inactive”.

As to `CCCCCCCCCCCCC1CO1` (stereo not given), the Potency result is “inactive”.

As to `CCN(CCO)c1cccc(C)c1`, the Potency entry is “inactive”.

`O=C(O)c1ccc(OCCN2CCCCC2)cc1`: the Potency entry is “inactive”.

As to `Cc1cc(O)c2c(c1)C(=O)c1cccc(O)c1C2=O`, the Potency entry was “inactive”.

Take `O=C(CN1CCN(Cc2ccc3c(c2)OCO3)CC1)N1c2ccccc2Sc2ccccc21`: the Potency entry is “inactive”.

Turning to `C=CCCCCCCCCCCC`, the activity change, negative = cytotoxicity is 3.67% [at 14 µM].

For the compound `COc1cccc2sc(N)nc12`, the Potency entry was “inactive”.

For the compound `Cc1ccc(S(=O)(=O)NC(=O)NC2CCCCCCC2)cc1`, the Potency entry is “inactive”.

In the case of `CCCCC(=O)N(C)C`, the Potency result was “inactive”.

Consider `CCCCCCCCCCCCCC(=O)OC`, for which the Potency entry was “inactive”.

For `O=C(O)C(=O)Nc1cccc(-c2nn[nH]n2)c1`, the Potency result was “inactive”.

Take `Nc1cc(C(=O)O)ccc1Cl`: the Potency result is “inactive”.

Take `O=S(=O)(O)CCO`: the Potency result was “inactive”.

`CC(C)CCO`: the Potency entry was “inactive”.

Turning to `C/C=C(\C)C(=O)OCC/C=C\CC`, the Potency entry was “inactive”.

`O=C(Oc1ccccc1C(=O)O)c1ccccc1O`: the Potency entry was “inactive”.

For the compound `CCOC(=O)C(=O)c1csc(NC=O)n1`, the Potency entry is “inactive”.

For the compound `CCC1Nc2cc(Cl)c(S(N)(=O)=O)cc2S(=O)(=O)N1` (stereo not given), the Potency result was “inactive”.

Take `CCS(=O)(=O)CCn1c([N+](=O)[O-])cnc1C`: the Potency entry is “inactive”.

As to `CCN(CCC#N)c1ccccc1`, the Potency result is “inactive”.

For `CCOC(=O)CC#N`, the Potency entry was “inactive”.

Turning to `CCCCCCCCCCC`, the Potency entry was “inactive”.

For `CC(=O)Nc1ccc(C)cc1`, the Potency result was “inactive”.

With `Cc1c(C(C)C)c(=O)n(-c2ccccc2)n1C`, the Potency entry was “inactive”.
